The results in this text go back to article PMC7862700, “An all-to-all approach to the identification of sequence-specific readers for epigenetic DNA modifications on cytosine”.

Holding throughout (test): DAPPL (digital affinity profiling via proximity ligation, sequencing); 10 mM Tris-HCl pH 7.5, 50 mM NaCl, 1 mM DTT, 4% glycerol, room temperature, 30 min; GST-TFs on glutathione beads, 16-mer random dsDNA library, 0.1% formaldehyde crosslink after washing; high values mean tight binding
One assay has as its target T1, FEV (Homo sapiens, UniProt Q99581 1-238).
T1 sequence: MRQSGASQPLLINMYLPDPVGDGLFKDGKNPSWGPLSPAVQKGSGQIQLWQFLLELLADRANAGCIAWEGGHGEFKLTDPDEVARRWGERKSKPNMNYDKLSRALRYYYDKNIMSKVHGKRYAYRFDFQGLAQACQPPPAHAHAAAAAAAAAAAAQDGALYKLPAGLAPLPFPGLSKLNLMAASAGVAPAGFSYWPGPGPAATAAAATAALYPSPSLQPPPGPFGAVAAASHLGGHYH
The following applies: protein: recombinant; tags: N-terminal GST; dsDNA, one strand shown. The method, boiled down: (§1)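 Yeast served to express human transcription factors as GST fusions, which were then captured on glutathione beads and labelled with DNA barcodes. Pooled with a tag-only sample, they were incubated with 200 nmole of a 16-mer random double-stranded DNA library for 30 min at room temperature in Tris/NaCl/DTT/glycerol buffer, washed, crosslinked with 0.1% formaldehyde, ligated by proximity, amplified by PCR and sequenced. Dividing each hexamer's read frequency for a factor by its frequency for the tag-only sample gives the binding signal.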

In a further assay the target is ETV5 (Homo sapiens, UniProt P41161 1-510). The following applies: protein: recombinant; tags: N-terminal GST; dsDNA, one strand shown. In outline: as §1
ETV5, sequence (P41161 whole entry): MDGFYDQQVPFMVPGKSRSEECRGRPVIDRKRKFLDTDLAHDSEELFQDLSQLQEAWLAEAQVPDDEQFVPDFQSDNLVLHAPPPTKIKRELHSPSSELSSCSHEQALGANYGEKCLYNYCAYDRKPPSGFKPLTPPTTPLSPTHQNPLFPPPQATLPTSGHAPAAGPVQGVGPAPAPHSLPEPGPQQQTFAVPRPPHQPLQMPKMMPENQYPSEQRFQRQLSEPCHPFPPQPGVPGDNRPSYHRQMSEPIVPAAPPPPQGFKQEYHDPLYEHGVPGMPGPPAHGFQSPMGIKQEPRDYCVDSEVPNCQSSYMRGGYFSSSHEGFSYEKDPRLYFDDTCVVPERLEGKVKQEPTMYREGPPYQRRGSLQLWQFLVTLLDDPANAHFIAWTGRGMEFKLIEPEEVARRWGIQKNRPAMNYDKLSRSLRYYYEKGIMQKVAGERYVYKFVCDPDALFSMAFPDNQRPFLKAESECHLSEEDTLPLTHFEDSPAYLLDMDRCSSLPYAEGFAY
In another assay the target is HSF1 (Homo sapiens, UniProt Q00613 1-529). The following applies: protein: recombinant; tags: N-terminal GST; chain copies: 3; dsDNA, one strand shown. In outline: as §1
HSF1, sequence (Q00613 whole entry): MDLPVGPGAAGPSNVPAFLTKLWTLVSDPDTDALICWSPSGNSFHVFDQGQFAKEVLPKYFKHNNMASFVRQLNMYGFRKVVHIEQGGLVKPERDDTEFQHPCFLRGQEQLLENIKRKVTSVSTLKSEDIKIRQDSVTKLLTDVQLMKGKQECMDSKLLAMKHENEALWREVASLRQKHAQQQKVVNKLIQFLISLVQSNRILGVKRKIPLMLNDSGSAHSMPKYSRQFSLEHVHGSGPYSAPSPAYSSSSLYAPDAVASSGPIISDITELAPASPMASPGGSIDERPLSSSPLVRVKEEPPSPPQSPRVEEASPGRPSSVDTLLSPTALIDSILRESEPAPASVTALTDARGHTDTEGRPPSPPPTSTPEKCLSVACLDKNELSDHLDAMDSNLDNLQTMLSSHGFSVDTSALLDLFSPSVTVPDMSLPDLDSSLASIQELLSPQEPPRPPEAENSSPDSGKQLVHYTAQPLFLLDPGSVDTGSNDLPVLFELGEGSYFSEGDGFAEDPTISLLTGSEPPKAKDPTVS
The target of the next assay is T2, SPIC (Homo sapiens, UniProt Q8N5J4 1-248).
T2 sequence: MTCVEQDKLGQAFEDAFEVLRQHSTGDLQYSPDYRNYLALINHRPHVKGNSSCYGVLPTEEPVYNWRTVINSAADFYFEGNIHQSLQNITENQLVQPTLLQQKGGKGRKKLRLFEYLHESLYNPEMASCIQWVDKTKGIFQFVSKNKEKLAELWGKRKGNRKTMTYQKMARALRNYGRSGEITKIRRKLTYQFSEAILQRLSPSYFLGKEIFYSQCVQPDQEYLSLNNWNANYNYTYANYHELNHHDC
The following applies: protein: recombinant; tags: N-terminal GST; dsDNA, one strand shown. The method, boiled down:
as §1

In another assay the target is ELF4 (Homo sapiens, UniProt Q99607 1-663). The following applies: protein: recombinant; tags: N-terminal GST; dsDNA, one strand shown. In outline: as §1
ELF4, sequence (Q99607 whole entry): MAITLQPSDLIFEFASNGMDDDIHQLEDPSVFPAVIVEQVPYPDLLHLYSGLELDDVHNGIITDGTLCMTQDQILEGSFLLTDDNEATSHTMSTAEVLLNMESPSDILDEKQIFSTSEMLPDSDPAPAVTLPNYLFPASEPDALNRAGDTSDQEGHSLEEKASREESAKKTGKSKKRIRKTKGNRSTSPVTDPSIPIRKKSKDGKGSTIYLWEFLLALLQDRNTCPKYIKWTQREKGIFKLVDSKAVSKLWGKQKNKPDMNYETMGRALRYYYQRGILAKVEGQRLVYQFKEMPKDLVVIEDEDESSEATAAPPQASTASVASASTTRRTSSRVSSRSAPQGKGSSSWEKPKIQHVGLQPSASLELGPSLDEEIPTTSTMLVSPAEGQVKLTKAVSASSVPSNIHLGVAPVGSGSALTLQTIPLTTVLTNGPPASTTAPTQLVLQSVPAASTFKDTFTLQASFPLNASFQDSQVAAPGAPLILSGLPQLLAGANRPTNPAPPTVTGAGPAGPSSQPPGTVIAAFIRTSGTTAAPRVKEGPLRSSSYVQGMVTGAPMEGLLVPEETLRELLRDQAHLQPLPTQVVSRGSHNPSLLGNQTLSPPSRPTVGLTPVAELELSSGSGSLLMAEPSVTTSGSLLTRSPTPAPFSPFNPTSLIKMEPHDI
In another assay the target is T3, ELK4 (Homo sapiens, UniProt P28324-2 1-405).
T3 sequence: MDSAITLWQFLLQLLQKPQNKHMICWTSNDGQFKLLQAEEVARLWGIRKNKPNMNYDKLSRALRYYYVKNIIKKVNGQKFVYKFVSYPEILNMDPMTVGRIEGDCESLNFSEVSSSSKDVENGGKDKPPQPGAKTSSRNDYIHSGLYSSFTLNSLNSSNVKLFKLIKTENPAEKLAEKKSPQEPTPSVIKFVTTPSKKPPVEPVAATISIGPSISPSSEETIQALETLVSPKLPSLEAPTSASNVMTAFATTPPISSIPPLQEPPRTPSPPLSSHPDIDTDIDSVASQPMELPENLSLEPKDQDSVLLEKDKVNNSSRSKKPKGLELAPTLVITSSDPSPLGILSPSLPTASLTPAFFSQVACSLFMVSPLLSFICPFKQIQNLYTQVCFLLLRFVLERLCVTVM
The following applies: protein: recombinant; tags: N-terminal GST; dsDNA, one strand shown. In outline: as §1

The target of another assay is T4, ETV2 (Homo sapiens, UniProt O00321 1-342).
T4 sequence: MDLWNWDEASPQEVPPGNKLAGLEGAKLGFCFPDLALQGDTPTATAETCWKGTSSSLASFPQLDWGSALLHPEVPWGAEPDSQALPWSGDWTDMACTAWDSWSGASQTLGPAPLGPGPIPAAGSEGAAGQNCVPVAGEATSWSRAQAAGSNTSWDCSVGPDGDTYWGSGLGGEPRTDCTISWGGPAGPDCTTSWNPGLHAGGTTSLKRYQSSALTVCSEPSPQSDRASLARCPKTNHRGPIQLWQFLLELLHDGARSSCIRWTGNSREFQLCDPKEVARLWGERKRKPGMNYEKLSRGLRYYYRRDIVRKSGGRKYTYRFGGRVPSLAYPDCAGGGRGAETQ
The following applies: protein: recombinant; tags: N-terminal GST; dsDNA, one strand shown. In outline: as §1

The next assay addresses T5, ELF3 (Homo sapiens, UniProt P78545 1-371).
T5 sequence: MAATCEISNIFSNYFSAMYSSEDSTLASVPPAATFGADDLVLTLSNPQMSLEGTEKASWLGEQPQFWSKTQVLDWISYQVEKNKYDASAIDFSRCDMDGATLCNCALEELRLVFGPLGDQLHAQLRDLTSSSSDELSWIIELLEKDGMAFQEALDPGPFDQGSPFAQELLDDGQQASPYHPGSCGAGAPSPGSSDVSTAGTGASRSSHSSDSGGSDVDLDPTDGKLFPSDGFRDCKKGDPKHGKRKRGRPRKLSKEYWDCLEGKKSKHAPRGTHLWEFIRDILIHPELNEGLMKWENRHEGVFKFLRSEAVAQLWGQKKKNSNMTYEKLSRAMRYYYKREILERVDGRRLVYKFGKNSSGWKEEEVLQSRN
Particulars: protein: recombinant; tags: N-terminal GST; dsDNA, one strand shown. The method, boiled down:
as §1

The next assay concerns the target CRX (Homo sapiens, UniProt O43186 1-299). The following applies: protein: recombinant; tags: N-terminal GST; dsDNA, one strand shown. In outline: as §1
Another assay has as its target ETV1 (Homo sapiens, UniProt P50549 1-477). The following applies: protein: recombinant; tags: N-terminal GST; dsDNA, one strand shown. In outline: as §1
The next assay concerns the target T6, ERF (Homo sapiens, UniProt P50548 1-548).
T6 sequence: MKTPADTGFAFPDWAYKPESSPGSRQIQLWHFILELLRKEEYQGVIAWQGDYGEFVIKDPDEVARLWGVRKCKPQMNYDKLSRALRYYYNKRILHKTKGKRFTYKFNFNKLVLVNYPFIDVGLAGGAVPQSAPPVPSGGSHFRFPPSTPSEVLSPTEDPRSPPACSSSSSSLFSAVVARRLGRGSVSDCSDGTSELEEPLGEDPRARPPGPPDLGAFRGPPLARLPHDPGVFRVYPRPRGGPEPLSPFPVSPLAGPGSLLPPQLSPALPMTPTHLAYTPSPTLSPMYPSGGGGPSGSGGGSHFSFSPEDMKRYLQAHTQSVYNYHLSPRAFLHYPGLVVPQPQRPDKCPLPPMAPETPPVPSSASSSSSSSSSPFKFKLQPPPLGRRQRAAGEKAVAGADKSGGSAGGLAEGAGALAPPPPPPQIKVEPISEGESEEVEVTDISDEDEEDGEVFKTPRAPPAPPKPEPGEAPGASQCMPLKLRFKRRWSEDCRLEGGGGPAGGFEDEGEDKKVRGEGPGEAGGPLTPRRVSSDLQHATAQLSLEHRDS
Particulars: protein: recombinant; tags: N-terminal GST; dsDNA, one strand shown. In outline: as §1

The target of the next assay is T7, ETV3L (Homo sapiens, UniProt Q6ZN32 1-361).
T7 sequence: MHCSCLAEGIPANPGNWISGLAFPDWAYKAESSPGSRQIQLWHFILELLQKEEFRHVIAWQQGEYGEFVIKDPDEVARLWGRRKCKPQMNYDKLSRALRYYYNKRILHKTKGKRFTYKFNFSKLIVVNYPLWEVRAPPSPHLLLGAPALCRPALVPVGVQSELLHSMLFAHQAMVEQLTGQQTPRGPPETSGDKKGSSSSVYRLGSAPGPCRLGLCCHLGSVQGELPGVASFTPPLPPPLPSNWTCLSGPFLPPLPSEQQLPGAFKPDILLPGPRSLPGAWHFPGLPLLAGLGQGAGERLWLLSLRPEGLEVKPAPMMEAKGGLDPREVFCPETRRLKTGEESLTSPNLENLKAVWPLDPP
The following applies: protein: recombinant; tags: N-terminal GST; dsDNA, one strand shown. The method, boiled down:
as §1

The next assay has as its target T8, ETS2 (Homo sapiens, UniProt P15036 1-469).
T8 sequence: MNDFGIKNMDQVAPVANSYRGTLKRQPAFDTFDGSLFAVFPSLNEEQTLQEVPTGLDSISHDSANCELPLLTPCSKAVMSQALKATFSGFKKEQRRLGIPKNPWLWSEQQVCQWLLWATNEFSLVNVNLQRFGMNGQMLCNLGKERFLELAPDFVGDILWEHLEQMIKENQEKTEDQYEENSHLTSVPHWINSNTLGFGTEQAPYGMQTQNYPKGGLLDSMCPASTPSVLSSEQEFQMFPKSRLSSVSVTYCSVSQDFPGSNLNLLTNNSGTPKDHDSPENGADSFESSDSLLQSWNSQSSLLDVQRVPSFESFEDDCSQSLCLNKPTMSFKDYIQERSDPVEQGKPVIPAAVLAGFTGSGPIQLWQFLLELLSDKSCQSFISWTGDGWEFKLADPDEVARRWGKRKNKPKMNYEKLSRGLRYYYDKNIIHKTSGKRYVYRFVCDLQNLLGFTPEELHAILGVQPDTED
Particulars: protein: recombinant; tags: N-terminal GST; dsDNA, one strand shown. In outline: as §1

A further assay has as its target T9, SPDEF (Homo sapiens, UniProt O95238 1-335).
T9 sequence: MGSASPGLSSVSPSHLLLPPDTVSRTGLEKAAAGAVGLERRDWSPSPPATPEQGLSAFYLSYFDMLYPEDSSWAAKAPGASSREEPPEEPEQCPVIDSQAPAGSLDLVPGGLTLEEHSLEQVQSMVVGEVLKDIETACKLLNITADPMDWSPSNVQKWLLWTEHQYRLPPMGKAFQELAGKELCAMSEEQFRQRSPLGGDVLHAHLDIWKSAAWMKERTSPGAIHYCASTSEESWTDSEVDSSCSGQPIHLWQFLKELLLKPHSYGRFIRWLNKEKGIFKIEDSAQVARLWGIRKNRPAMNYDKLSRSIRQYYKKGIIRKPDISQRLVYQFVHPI
Particulars: protein: recombinant; tags: N-terminal GST; dsDNA, one strand shown. The method, boiled down:
as §1

A further assay has as its target T10, ETV7 (Homo sapiens, UniProt Q9Y603 1-341).
T10 sequence: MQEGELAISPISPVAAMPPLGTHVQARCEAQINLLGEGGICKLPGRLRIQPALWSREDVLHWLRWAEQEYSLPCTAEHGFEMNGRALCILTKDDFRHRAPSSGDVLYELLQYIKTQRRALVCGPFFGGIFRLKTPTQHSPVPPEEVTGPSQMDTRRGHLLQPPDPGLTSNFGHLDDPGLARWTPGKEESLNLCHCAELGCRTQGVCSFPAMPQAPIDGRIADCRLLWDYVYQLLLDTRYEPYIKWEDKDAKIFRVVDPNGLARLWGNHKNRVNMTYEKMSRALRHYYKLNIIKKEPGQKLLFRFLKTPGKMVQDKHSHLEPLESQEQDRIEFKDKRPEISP
Particulars: protein: recombinant; tags: N-terminal GST; dsDNA, one strand shown. The method, boiled down: as §1

The target of the next assay is T11, ELF5 (Homo sapiens, UniProt Q9UKW6-2 1-255).
T11 sequence: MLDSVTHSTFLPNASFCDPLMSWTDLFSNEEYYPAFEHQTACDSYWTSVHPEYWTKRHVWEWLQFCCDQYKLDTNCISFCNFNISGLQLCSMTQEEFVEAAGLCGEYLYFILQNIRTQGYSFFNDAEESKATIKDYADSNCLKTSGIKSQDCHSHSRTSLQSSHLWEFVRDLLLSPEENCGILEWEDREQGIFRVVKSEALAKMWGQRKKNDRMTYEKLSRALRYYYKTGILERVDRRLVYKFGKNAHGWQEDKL
Particulars: protein: recombinant; tags: N-terminal GST; dsDNA, one strand shown. The method, boiled down:
as §1

The target of a further assay is T12, ETV3 (Homo sapiens, UniProt P41162-2 1-143).
T12 sequence: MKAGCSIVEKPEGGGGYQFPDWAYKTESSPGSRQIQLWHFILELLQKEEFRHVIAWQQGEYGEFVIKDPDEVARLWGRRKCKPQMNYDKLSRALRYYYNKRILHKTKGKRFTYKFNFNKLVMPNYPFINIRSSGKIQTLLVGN
The following applies: protein: recombinant; tags: N-terminal GST; dsDNA, one strand shown. The method, boiled down:
as §1

In a further assay the target is ETV6 (Homo sapiens, UniProt P41212 1-452). The following applies: protein: recombinant; tags: N-terminal GST; dsDNA, one strand shown. The method, boiled down: as §1
ETV6, sequence (P41212 whole entry): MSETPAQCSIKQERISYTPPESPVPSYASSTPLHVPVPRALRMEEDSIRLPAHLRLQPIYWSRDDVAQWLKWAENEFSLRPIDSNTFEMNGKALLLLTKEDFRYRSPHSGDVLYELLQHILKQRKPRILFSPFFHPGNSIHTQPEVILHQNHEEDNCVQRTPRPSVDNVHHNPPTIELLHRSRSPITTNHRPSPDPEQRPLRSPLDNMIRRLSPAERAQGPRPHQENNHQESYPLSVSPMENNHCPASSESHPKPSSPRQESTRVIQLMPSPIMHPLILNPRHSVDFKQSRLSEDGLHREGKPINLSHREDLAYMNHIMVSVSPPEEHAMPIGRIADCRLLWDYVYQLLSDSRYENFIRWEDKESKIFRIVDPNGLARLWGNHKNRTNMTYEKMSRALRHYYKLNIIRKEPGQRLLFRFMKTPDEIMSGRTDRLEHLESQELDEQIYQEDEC

CRX, sequence (O43186 whole entry): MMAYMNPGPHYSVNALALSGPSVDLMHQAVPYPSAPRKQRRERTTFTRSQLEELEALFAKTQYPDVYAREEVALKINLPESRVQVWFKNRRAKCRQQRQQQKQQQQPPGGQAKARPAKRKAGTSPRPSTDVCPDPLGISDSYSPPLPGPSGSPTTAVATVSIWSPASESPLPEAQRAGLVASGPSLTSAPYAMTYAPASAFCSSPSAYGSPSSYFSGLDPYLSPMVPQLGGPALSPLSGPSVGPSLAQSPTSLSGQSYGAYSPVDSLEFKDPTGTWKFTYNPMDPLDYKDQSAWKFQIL
ETV1, sequence (P50549 whole entry): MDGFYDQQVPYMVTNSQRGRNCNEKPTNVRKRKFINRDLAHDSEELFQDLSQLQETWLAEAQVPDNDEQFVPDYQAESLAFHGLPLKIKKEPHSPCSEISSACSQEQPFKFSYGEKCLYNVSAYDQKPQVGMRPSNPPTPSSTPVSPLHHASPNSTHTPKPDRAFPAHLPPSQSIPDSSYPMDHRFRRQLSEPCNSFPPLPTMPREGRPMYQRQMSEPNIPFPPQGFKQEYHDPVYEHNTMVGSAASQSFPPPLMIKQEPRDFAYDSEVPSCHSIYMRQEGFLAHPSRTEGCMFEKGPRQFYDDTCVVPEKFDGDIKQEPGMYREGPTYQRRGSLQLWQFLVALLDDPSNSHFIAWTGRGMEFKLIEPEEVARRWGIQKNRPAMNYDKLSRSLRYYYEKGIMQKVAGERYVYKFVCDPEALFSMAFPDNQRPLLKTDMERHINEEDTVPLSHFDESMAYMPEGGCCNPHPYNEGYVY

Turning to TTCAAA, the binding signal was 1.25 fold enrichment (6-mer frequency, TF over GST control) with FEV; 1.26 fold enrichment (6-mer frequency, TF over GST control) with ETV5; 1.25 fold enrichment (6-mer frequency, TF over GST control) with HSF1; 1.35 fold enrichment (6-mer frequency, TF over GST control) in the assay with SPIC; 1.26 fold enrichment (6-mer frequency, TF over GST control) with ELF4; 1.33 fold enrichment (6-mer frequency, TF over GST control) with ELK4. The binding signal was 1.34 fold enrichment (6-mer frequency, TF over GST control) with ETV2; 1.43 fold enrichment (6-mer frequency, TF over GST control) with ELF3; 1.28 fold enrichment (6-mer frequency, TF over GST control) with CRX; 1.32 fold enrichment (6-mer frequency, TF over GST control) in the assay with ETV1; 1.26 fold enrichment (6-mer frequency, TF over GST control) with ERF; 1.27 fold enrichment (6-mer frequency, TF over GST control) with ETV3L. For the same sequence, the binding signal with ETS2 is 1.25 fold enrichment (6-mer frequency, TF over GST control); with SPDEF, 1.23 fold enrichment (6-mer frequency, TF over GST control); with ETV7, 1.19 fold enrichment (6-mer frequency, TF over GST control); with ELF5, 1.21 fold enrichment (6-mer frequency, TF over GST control); with ETV3 it was 1.23 fold enrichment (6-mer frequency, TF over GST control); in the assay with ETV6, 1.27 fold enrichment (6-mer frequency, TF over GST control).
